Values joined by “and” are separate entries in the source; they are usually repeats but may differ in a detail not shown here. Equal values may be shown once. The panel holds about 83,000 compounds, 20% with a hit somewhere; the sample as a whole holds those more often.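 96-well plates, one dose, 48 hours. Percent growth reported; active if below 10.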 Values without a mark were called inactive. Active and inactive are the calls of the source. Where a SMILES comes first, the peptide text is derived from it. [ ]: non-standard residue; d: D form. ξ: configuration not given here. ξV = CC(C)C(N)C(=O)O

Assay in all cases: NCI-60 one-dose screen, 48 h (100 = growth as untreated, 0 = no growth, -100 = all killed)
One experiment relates to HCT-15 colon. The following applies: 10 µM.
Another experiment has as its system HT29 colon. The note with it: 10 µM.
The subject of a further experiment is SNB-75 CNS. The following applies: 10 µM.
For a further experiment, the system named is SNB-19 CNS. The following applies: 10 µM.
Another experiment deals with U251 CNS. The following applies: 10 µM unless noted.
The next experiment concerns PC-3 prostate. The following applies: 10 µM.
A further experiment has as its system SK-MEL-5 melanoma. The following applies: 10 µM unless noted.
The next experiment relates to UACC-62 melanoma. The note with it: 10 µM.
The test system of another experiment is LOX IMVI melanoma. The note with it: 10 µM unless noted.
In the next experiment the test system is SK-MEL-28 melanoma. The note with it: 10 µM.
Another experiment deals with EKVX NSCLC. The note with it: 10 µM.
In another experiment the test system is UO-31 renal. The note with it: 10 µM.
For a further experiment, the system named is TK-10 renal. The following applies: 10 µM.
The test system of another experiment is ACHN renal. The note with it: 10 µM.
In another experiment the test system is CAKI-1 renal. The following applies: 10 µM.
In the next experiment the test system is A498 renal. The note with it: 10 µM.
The next experiment concerns CCRF-CEM leukemia. The following applies: 10 µM.
For a further experiment, the system named is MOLT-4 leukemia. The following applies: 10 µM.
The subject of the next experiment is SK-MEL-2 melanoma. The note with it: 10 µM.
Another experiment deals with SN12C renal. The following applies: 10 µM.

For `CC(C)(C)CC(C)(C)c1ccc(OCCO)cc1`, the growth with HCT-15 colon is 99.8%; in the experiment with HT29 colon, 99.3%; with SNB-75 CNS, 101%; in the experiment on SNB-19 CNS it was 106%; in the experiment with U251 CNS it was 104%; in the experiment on PC-3 prostate, 117%. Further, the growth in the experiment on SK-MEL-5 melanoma is 119%; in the experiment with UACC-62 melanoma it was 106%; in the experiment on LOX IMVI melanoma it was 99.1%; in the experiment on SK-MEL-28 melanoma it was 141%; with EKVX NSCLC it was 122%; with UO-31 renal, 88.2%. Also, the growth is 78.2% in the experiment with TK-10 renal; 117% with ACHN renal; 115% with CAKI-1 renal; 115% with A498 renal; 106% in the experiment with CCRF-CEM leukemia; 85.4% in the experiment on MOLT-4 leukemia.
In the case of `Clc1cc(Cl)c(Cl)nn1`, the growth with HCT-15 colon was 107%; in the experiment with HT29 colon, 99.2%; in the experiment on SNB-75 CNS, 107%; in the experiment on SNB-19 CNS, 94.2%; in the experiment with U251 CNS, 81.1%; with PC-3 prostate, 80.9%. Moreover, the growth was 103% in the experiment with SK-MEL-5 melanoma; 88.7% in the experiment on UACC-62 melanoma; 95.7% in the experiment on LOX IMVI melanoma; 116% with SK-MEL-28 melanoma; 99.9% with SK-MEL-2 melanoma; 115% in the experiment on EKVX NSCLC. Further, the growth in the experiment on UO-31 renal was 106%; in the experiment with TK-10 renal, 146%; in the experiment on ACHN renal, 113%; in the experiment on CAKI-1 renal, 109%; with A498 renal it was 109%; in the experiment with CCRF-CEM leukemia, 88.7%.
With `COC1OCC(O)C(O)C1O` (stereo not given), the growth is 98.5% in the experiment with HCT-15 colon; 104% in the experiment on HT29 colon; 80.8% in the experiment on SNB-75 CNS; 113% in the experiment with SNB-19 CNS; 94.5% in the experiment with U251 CNS; 92.4% in the experiment on PC-3 prostate. Also, the growth with SK-MEL-5 melanoma is 101%; with UACC-62 melanoma, 105%; with LOX IMVI melanoma it was 95.3%; in the experiment with SK-MEL-28 melanoma, 106%; in the experiment with SK-MEL-2 melanoma, 114%; in the experiment on EKVX NSCLC, 99.1%. The growth in the experiment with UO-31 renal was 86.2%; in the experiment on TK-10 renal, 92.9%; with ACHN renal it was 111%; in the experiment on CAKI-1 renal, 89.7%; with A498 renal it was 84.5%; in the experiment with CCRF-CEM leukemia it was 107%. In addition, the growth in the experiment with MOLT-4 leukemia is 101%.
Consider `NC1=C(Cl)C(=O)c2ccccc2C1=O`, for which the growth was 51% in the experiment with HCT-15 colon; 58.8% in the experiment with HT29 colon; -0.135% (active) in the experiment with SNB-75 CNS; 72.1% in the experiment on SNB-19 CNS; 50.5% in the experiment on U251 CNS; 53% with PC-3 prostate. Also, the growth in the experiment with UACC-62 melanoma is -41.4% (active); in the experiment with LOX IMVI melanoma, 19.2%; with SK-MEL-28 melanoma it was 105%; in the experiment with SK-MEL-2 melanoma, 51.9%; in the experiment with EKVX NSCLC, 107%; with UO-31 renal it was 84.3%. The growth with TK-10 renal was 120%; in the experiment with ACHN renal it was 76.8%; in the experiment with CAKI-1 renal, 89.5%; in the experiment with A498 renal, 104%; in the experiment with CCRF-CEM leukemia it was 46%; with MOLT-4 leukemia, 56.1%.
Turning to `O=C(/C=C/c1ccccn1)c1ccccc1`, the growth in the experiment with HCT-15 colon was -8.15% (active); in the experiment with HT29 colon, -67.2% (active); in the experiment on SNB-75 CNS, 66.2%; in the experiment on SNB-19 CNS it was 61.8%; in the experiment on U251 CNS it was -31.4% (active); with PC-3 prostate it was 69.3%. Besides, the growth is 74.7% in the experiment with SK-MEL-5 melanoma; 82.4% in the experiment on UACC-62 melanoma; -31.2% (active) in the experiment with LOX IMVI melanoma; 100% in the experiment on SK-MEL-28 melanoma; 79.3% in the experiment with SK-MEL-2 melanoma; 93.8% in the experiment on EKVX NSCLC. The growth in the experiment on UO-31 renal is 56.5%; with TK-10 renal, 19.5%; in the experiment with ACHN renal, -27.1% (active); in the experiment on A498 renal it was 78.9%; with CCRF-CEM leukemia, -12.6% (active); with MOLT-4 leukemia, 3.13% (active).
As to `CC(C)C(NC(=O)CN)C(=O)O` (stereo not given) (H-Gly-[ξV]-OH), the growth in the experiment on HCT-15 colon is 109% and 106%; in the experiment with HT29 colon, 101% and 100%; with SNB-75 CNS it was 104% and 84.7%; with SNB-19 CNS, 106%; in the experiment with U251 CNS, 102% and 98.9%; in the experiment on PC-3 prostate, 92.6% and 88.6%. The growth with UACC-62 melanoma is 104% and 94.5%; with LOX IMVI melanoma, 101% and 102%; in the experiment with SK-MEL-28 melanoma it was 109% and 107%; in the experiment on SK-MEL-2 melanoma, 108% and 109%; in the experiment with EKVX NSCLC, 102% and 103%; in the experiment on SN12C renal, 104% and 100%. The growth is 84% in the experiment on UO-31 renal; 103% and 93.9% in the experiment on TK-10 renal; 102% and 109% with ACHN renal; 96.4% and 97.1% in the experiment with CAKI-1 renal; 102% and 99.9% in the experiment on A498 renal; 91.9% and 96% with CCRF-CEM leukemia. Moreover, the growth in the experiment with MOLT-4 leukemia was 79.2% and 101%.

Values taken from PubChem BioAssay (NCI).
